Test results: PubChem BioAssay (NCATS)
Records with an inconclusive call do not appear. Active and inactive are the calls of the source. Calls come from the whole dose curve; as a rule, active = well fitted inhibition curve with a large enough effect; inconclusive = small, poorly fitted or top-dose-only effect; inactive = flat fitted curve, though single readings scatter.

Columns and labels:
[1] = system: P93_24; assay: qHTS profiling for inhibitors of Plasmodium falciparum proliferation (AID 504749);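 note: 0% = DMSO vehicle and full inhibition = artemisinin control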; conditions: P. falciparum in erythrocytes, SYBR Green DNA, 72 h; series mostly up to 28.7 µM
In short: (§1)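 SYBR Green fluorescence (ex 485 nm, em 535 nm) reports parasite DNA after 72 h compound exposure of infected red cells at 0.3% parasitemia, 2.5% hematocrit; signal normalized to 0.29 uM artemisinin and vehicle wells.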

[2] = system: P94_40; assay: as above; conditions: P. falciparum in erythrocytes, SYBR Green DNA, 72 h; series mostly up to 28.7 µM
In short: as §1

[3] = system: PAD; assay: as above; conditions: P. falciparum in erythrocytes, SYBR Green DNA, 72 h; series mostly up to 28.7 µM
In short: as §1

[4] = system: PC15; assay: as above; conditions: P. falciparum in erythrocytes, SYBR Green DNA, 72 h; series mostly up to 28.7 µM
In short: as §1

[5] = system: PC26; assay: as above; conditions: P. falciparum in erythrocytes, SYBR Green DNA, 72 h; series mostly up to 28.7 µM
In short: as §1

[6] = system: PC49; assay: as above; conditions: P. falciparum in erythrocytes, SYBR Green DNA, 72 h; series mostly up to 28.7 µM
In short: as §1

[7] = system: SC27B; assay: as above; conditions: P. falciparum in erythrocytes, SYBR Green DNA, 72 h; series mostly up to 28.7 µM
In short: as §1

[8] = system: TAB109; assay: as above; conditions: P. falciparum in erythrocytes, SYBR Green DNA, 72 h; series mostly up to 28.7 µM
In short: as §1

[9] = system: TAB113; assay: as above; conditions: P. falciparum in erythrocytes, SYBR Green DNA, 72 h; series mostly up to 28.7 µM
In short: as §1

[10] = system: TAB165; assay: as above; conditions: P. falciparum in erythrocytes, SYBR Green DNA, 72 h; series mostly up to 28.7 µM
In short: as §1

[11] = system: CRL-7250; assay: Cytotoxic Profiling of Annotated Libraries Using Quantitative High-Throughput Screening (AID 1296008); conditions: Five cell lines viability, CellTiter-Glo ATP luminescence, 48-72 h; active compounds read low; for max response: % is set by controls: 0 for no effect and ±100 for the full control effect
In short: (§2)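 Cells exposed to compounds for 48 or 72 hr at 37 degrees Celsius. Viability read as ATP-coupled luminescence with CellTiter-Glo after 10 min at room temperature.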

[12] = system: HEK293; assay: as above; conditions: Five cell lines viability, CellTiter-Glo ATP luminescence, 48-72 h; active compounds read low
In short: as §2

[13] = system: HaCat; assay: as above; conditions: Five cell lines viability, CellTiter-Glo ATP luminescence, 48-72 h; active compounds read low
In short: as §2

[14] = system: KB-3-1; assay: as above; conditions: Five cell lines viability, CellTiter-Glo ATP luminescence, 48-72 h, active compounds read low
In short: as §2

[15] = system: NIH3T3; assay: as above; conditions: Five cell lines viability, CellTiter-Glo ATP luminescence, 48-72 h; active compounds read low
In short: as §2

[16] = system: HEK293T; assay: qHTS assay to identify novel small-molecules to repurpose for Merkel cell carcinoma treatment (AID 1296009); conditions: MCC and control cell lines, CellTiter-Glo viability, 72 h; at 44.8 µM (top of the series) unless noted
In short: (§3)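 CellTiter-Glo luminescence after 72 hr compound exposure at 37 degree celsius gave cell viability. Libraries NPC and MIPE were run as 8- and 11-point dose responses; RLUs normalized to DMSO (negative) and no-cell (cytotoxicity) controls.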

[17] = system: MCC-13; assay: as above; conditions: MCC and control cell lines, CellTiter-Glo viability, 72 h; series mostly up to 46 µM
In short: as §3

[18] = system: MCC-26; assay: as above; conditions: MCC and control cell lines, CellTiter-Glo viability, 72 h; series mostly up to 46 µM
In short: as §3

[19] = system: W2; assay: qHTS profiling for inhibitors of Plasmodium falciparum proliferation (AID 504749);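 note: 0% = DMSO vehicle and full inhibition = artemisinin control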; conditions: P. falciparum in erythrocytes, SYBR Green DNA, 72 h; series mostly up to 28.7 µM
In short: as §1
Note: nearly all actives have a fitted effect of over 60% in size.

Cc1cccc(C)c1NC(=O)CC12CCCN1CCC2
inactive: Potency [1] | Potency [2] | Potency [3] | Potency [4] | Potency [5] | Potency [6] | Potency [7] | Potency [8] | Potency [9] | Potency [10] | max response [11] 2.63% | outcome [12] | max response [13] -12.5% | max response [14] -0.628% | max response [15] -1.1% | outcome [16] | outcome [17] | outcome [18]

CC(=O)[C@@]1(O)CC[C@H]2[C@@H]3C[C@H](C)C4=CC(=O)C=C[C@]4(C)[C@@]3(F)[C@@H](O)C[C@@]21C
inactive: max response [11] -3.29% | outcome [12] | max response [13] 4.35% | max response [14] 9.43% | max response [15] 4.42% | outcome [16] | outcome [17] | outcome [18]

CCCOC(=O)c1ccc(N)cc1
inactive: Potency [1] | Potency [2] | Potency [3] | Potency [4] | Potency [5] | Potency [6] | Potency [7] | Potency [8] | Potency [9] | Potency [10] | Potency [19] | outcome [11] | outcome [12] | max response [13] -1.1% | max response [14] 1.99% | max response [15] -2.69% | outcome [16] | outcome [17] | outcome [18]

Cc1ccsc1/C=C/C1=NCCCN1C
inactive: max response [11] 3.4% | max response [12] -1.17% | max response [13] 3.54% | max response [14] -0.196% | outcome [15] | outcome [17] | outcome [18]

CC(=O)N(CC(O)CN(C(C)=O)c1c(I)c(C(=O)NCC(O)CO)c(I)c(C(=O)NCC(O)CO)c1I)c1c(I)c(C(=O)NCC(O)CO)c(I)c(C(=O)NCC(O)CO)c1I (stereo not drawn)
inactive: max response [11] -0.159% | max response [12] -0.57% | max response [13] -14.3% | max response [14] 0.0705% | outcome [15] | outcome [17] | outcome [18]

COc1cc(C(=O)NCCCCCC(=O)O)cc(OC)c1OC
inactive: Potency [1] | Potency [2] | Potency [3] | Potency [4] | Potency [5] | Potency [6] | Potency [7] | Potency [8] | Potency [9] | Potency [10] | max response [11] -1.11% | outcome [12] | max response [13] 4.84% | max response [14] 1.07% | max response [15] 3.71% | outcome [16] | outcome [17] | outcome [18]

O=C(O)Cc1cn(-c2ccccc2)nc1-c1ccc(Cl)cc1
inactive: Potency [1] | Potency [2] | Potency [3] | Potency [4] | Potency [5] | Potency [6] | Potency [7] | Potency [8] | Potency [9] | Potency [10] | Potency [19] | max response [11] 3.22% | outcome [12] | max response [13] -24% | max response [14] 2.82% | max response [15] 4.05% | outcome [16] | outcome [17]

CC(C)=CCC/C(C)=C/CO
inactive: Potency [1] | Potency [2] | Potency [3] | Potency [4] | Potency [5] | Potency [6] | Potency [7] | Potency [8] | Potency [9] | Potency [10] | Potency [19] | outcome [11] | outcome [12] | max response [13] -2.14% | max response [14] 8.27% | max response [15] -13.7% | outcome [16] | outcome [17] | outcome [18]

C[N+](C)(C)CC[N+]1(C)Cc2c(Cl)c(Cl)c(Cl)c(Cl)c2C1
inactive: Potency [1] | Potency [2] | Potency [3] | Potency [4] | Potency [5] | Potency [6] | Potency [7] | Potency [8] | Potency [9] | Potency [10] | Potency [19] | max response [11] -7.06% | outcome [12] | max response [13] -6.5% | max response [14] 9.08% | max response [15] 3.9% | outcome [16] | outcome [17] | outcome [18]

NNc1nnc(NN)c2ccccc12
inactive: Potency [1] | Potency [2] | Potency [3] | Potency [4] | Potency [5] | Potency [6] | Potency [7] | Potency [8] | Potency [9] | Potency [10] | max response [11] 4.89% | max response [12] -11.7% | max response [13] 3.01% | max response [14] -5.02% | outcome [15] | outcome [17] | outcome [18]

Cc1cc(NC(=O)C2=C(O)c3ccccc3S(=O)(=O)N2C)no1
inactive: Potency [1] | Potency [2] | Potency [3] | Potency [4] | Potency [5] | Potency [6] | Potency [7] | Potency [8] | Potency [9] | Potency [10] | max response [11] -9.44% | outcome [12] | max response [13] 1.12% | max response [14] -4.98% | max response [15] -3.38% | outcome [16] | outcome [17] | outcome [18]

COC(=O)c1ccccc1C(=O)c1ccc(OCCN2CCCCC2)cc1
inactive: Potency [1] | Potency [2] | Potency [3] | Potency [4] | Potency [5] | Potency [6] | Potency [7] | Potency [8] | Potency [9] | Potency [10] | max response [11] -2.25% | outcome [12] | max response [13] -0.875% | max response [14] -16% | max response [15] -3.51% | outcome [16] | outcome [17] | outcome [18]

CNCc1ccccc1
inactive: Potency [1] | Potency [2] | Potency [3] | Potency [4] | Potency [5] | Potency [6] | Potency [7] | Potency [8] | Potency [9] | Potency [10] | Potency [19] | max response [11] 4.71% | outcome [12] | max response [13] -18.5% | max response [14] -4.93% | max response [15] 1.15% | outcome [16] | outcome [17] | outcome [18]

O=C(Cn1ccnc1[N+](=O)[O-])NCCO
inactive: Potency [1] | Potency [2] | Potency [3] | Potency [4] | Potency [5] | Potency [6] | Potency [7] | Potency [8] | Potency [9] | Potency [10] | Potency [19] | max response [11] 1.72% | outcome [12] | max response [13] 0.0021% | max response [14] 0.623% | max response [15] 4.22% | outcome [16] | outcome [17]
